# Values joined by “and” are separate entries in the source; they are usually repeats but may differ in a detail not shown here. Equal entries are not always repeated. Values without a mark were called inactive. Active and inactive are the calls of the source. The rule behind the calls is not given here.
# Molecular target: Serine/threonine-protein kinase PLK1 (Homo sapiens) (UniProt P53350)
# Assay: Plk1 polo box domain binding inhibitors, SAR follow-up, biochemical, fluorescence polarization, purchased analogs (AID 1053)
# Details: Plk1 PBD fluorescence polarization peptide binding; at 20 µM; stronger effect = higher value
# Chain of Serine/threonine-protein kinase PLK1 (Homo sapiens) (P53350 whole entry, looked up, the tested form may be a part): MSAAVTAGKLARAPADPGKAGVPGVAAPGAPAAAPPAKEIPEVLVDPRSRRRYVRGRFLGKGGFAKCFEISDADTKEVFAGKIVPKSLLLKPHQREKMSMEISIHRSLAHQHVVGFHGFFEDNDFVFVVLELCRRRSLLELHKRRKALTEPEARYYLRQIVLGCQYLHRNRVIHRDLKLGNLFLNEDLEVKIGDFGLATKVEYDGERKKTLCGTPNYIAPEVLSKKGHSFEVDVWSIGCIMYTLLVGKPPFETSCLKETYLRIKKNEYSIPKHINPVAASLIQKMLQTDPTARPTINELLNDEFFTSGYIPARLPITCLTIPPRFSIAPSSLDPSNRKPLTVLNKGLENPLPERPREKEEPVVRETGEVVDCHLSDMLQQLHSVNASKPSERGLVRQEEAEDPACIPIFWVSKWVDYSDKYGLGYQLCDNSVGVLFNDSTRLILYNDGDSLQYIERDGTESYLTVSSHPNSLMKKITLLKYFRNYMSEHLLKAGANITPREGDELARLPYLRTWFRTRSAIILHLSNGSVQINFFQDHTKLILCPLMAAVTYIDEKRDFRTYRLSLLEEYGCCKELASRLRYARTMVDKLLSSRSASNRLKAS
row,SMILES,inhibition
1,CCOC(=O)c1ccc(NC(=O)C2C3C=CC(C3)C2C(=O)O)cc1 (configuration not stated),-31.4%
2,COc1ccccc1N(CN1C(=O)c2ccccc2C1=O)C(C)=O,-46.9%
3,Cc1ccccc1-c1nnc2[nH]c(=O)n(C)c(=O)c2n1,-8.49% and -8.27%
4,CCOC(=O)c1ccc(NC(=O)C2COc3ccccc3O2)cc1 (configuration not stated),-40.6%
5,CCOC(=O)c1ccc(NC(=O)C2C3C=CC(C3)C2(C)C(=O)O)cc1 (configuration not stated),-56.5%
6,Cn1nc(-c2ccc(F)cc2)nc2c(=O)n(C)c(=O)nc1-2,3.86%
7,CC(=O)N(/N=C1\Sc2ccccc2C1=O)c1ccc(C)cc1C,29.2%
8,CC(=O)Oc1c(Cl)c(N2CCOCC2)c(OC(C)=O)c2ccccc12,-39.3%
9,CC(=O)N(/C=C1\Sc2ccccc2C1=O)c1ccc(C)c(C)c1,-217%
10,CCn1nc(-c2ccccc2C)nc2c(=O)n(C)c(=O)nc1-2,2.2% and 21.7%
11,Cc1cc(-n2c(C)cc(C=C3C(=O)NC(=O)NC3=O)c2C)ccc1I,-48.2%
12,CCCCCC(=O)N(CN1C(=O)c2ccccc2C1=O)c1cccc(C(=O)O)c1,-10.1%
13,CCOC(=O)c1ccc(N=Cc2c(O)n(C)c(=O)n(C)c2=O)cc1,-54.3%
14,CCOC(=O)c1ccc(N=Cc2c(O)n(Cc3ccccc3Cl)c(=O)[nH]c2=O)cc1,-73.2%
15,COC(=O)c1ccc(NC(=O)c2cc(-c3ccc(C)o3)nc3ccccc23)cc1,25.4%
16,O=C(COC(=O)c1ccc(NC(=O)c2ccc([N+](=O)[O-])cc2)cc1)c1ccccc1,61.8% (active)
17,CCOC(=O)c1ccc(NC(=O)C23CC4CC(CC(C4)C2)C3)cc1,-35.4%
18,CCn1nc(-c2ccc(OC)cc2)nc2c(=O)n(C)c(=O)nc1-2,28%
19,COc1ccc(N(CN2C(=O)c3ccccc3C2=O)C(=O)C(F)(F)F)cc1,-44.5%

row,SMILES,inhibition
1,CC(=O)N(CN1C(=O)c2ccccc2C1=O)c1ccc(C)c(Cl)c1,-39.1%
2,CC(=O)Oc1ccccc1N(/C=C1\Sc2ccccc2C1=O)C(C)=O,-254% and -278%
3,CCOC(=O)c1ccc(NC(=O)C2OCCc3ccccc32)cc1 (configuration not stated),-101%
4,Cn1c(=O)[nH]c2nnc(-c3ccc([N+](=O)[O-])cc3)nc2c1=O,-49.9%
5,CCOC(=O)c1ccc(N=Cc2c(O)n(-c3cccc(OC)c3)c(=O)[nH]c2=O)cc1,-40.6%
6,CC(=O)N(CN1C(=O)c2ccccc2C1=O)c1cccc(F)c1,-51.8%
7,CC(=O)N(/N=C1\Sc2ccccc2C1=O)c1ccccc1C,17.5%
8,CC(=O)N(/C=C1\Sc2ccccc2C1=O)c1ccc(C)cc1,-201% and -215% and -234%
9,Cc1ccccc1-c1nc2c(=O)n(C)c(=O)nc-2n(C)n1,36.2% and 24.8%
10,CCn1c(N/C(O)=C/C(O)(C(F)(F)F)C(F)(F)F)nc2ccccc21,-49.9%
11,CCCOC(=O)c1ccc(NC(=O)c2ccc(OC)c([N+](=O)[O-])c2)cc1,-17.9%
12,CC(=O)N(/N=C1\Sc2ccccc2C1=O)c1cccc(Br)c1,20.2%
13,CC(=O)N(CN1C(=O)c2ccccc2C1=O)c1cc(Br)ccc1C,-56.1%
14,CCOC(=O)N1CCN(c2cc3nccnc3cc2F)CC1,-52.1%
15,CC(OC(=O)c1ccc(NC(=O)c2ccc(Br)cc2)cc1)C(=O)c1ccccc1 (configuration not stated),0.95%
16,O=c1[nH]c(=O)c2nc(-c3ccc(Cl)cc3)cnc2[nH]1,-45.5%
17,CCn1nc(-c2ccc(C(F)(F)F)cc2)nc2c(=O)n(C)c(=O)nc1-2,10.8%
18,CCCCCCC(=O)N(CN1C(=O)c2ccccc2C1=O)c1ccc(OCc2ccccc2)cc1,-7.37%

# Reference: PubChem BioAssay AID1053 (University of Pittsburgh Molecular Library Screening Center, 2008)
